The results in this text go back to PubChem BioAssay AID488969 (Vanderbilt High Throughput Screening Facility, 2010).

Structures are written as SMILES. Whole data set: some 110,000 compounds, median “z-score” near -0.1, cut for the highest 2% near 2. Shown is part of a subset that was picked to be rich in the highest values. Active and inactive are the calls of the source.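 How the source made its calls: active means z-score in the third read window above 3 or below -3; inactive means the rest.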

In this assay the target is Metabotropic glutamate receptor 8 (Rattus norvegicus) (UniProt P70579). Nature of the assay: rat mGluR8 modulators via GIRK flux, primary screen, cell-based, thallium flux, HTS (AID 488969). To be noted: HEK293 rat mGluR8, GIRK (G protein-gated inwardly rectifying potassium channel) thallium flux, FluoZin2; at 10 µM; stronger effect = higher value; submaximal glutamate (EC20) added with thallium.
Chain of Metabotropic glutamate receptor 8 (Rattus norvegicus) (P70579 whole entry, looked up): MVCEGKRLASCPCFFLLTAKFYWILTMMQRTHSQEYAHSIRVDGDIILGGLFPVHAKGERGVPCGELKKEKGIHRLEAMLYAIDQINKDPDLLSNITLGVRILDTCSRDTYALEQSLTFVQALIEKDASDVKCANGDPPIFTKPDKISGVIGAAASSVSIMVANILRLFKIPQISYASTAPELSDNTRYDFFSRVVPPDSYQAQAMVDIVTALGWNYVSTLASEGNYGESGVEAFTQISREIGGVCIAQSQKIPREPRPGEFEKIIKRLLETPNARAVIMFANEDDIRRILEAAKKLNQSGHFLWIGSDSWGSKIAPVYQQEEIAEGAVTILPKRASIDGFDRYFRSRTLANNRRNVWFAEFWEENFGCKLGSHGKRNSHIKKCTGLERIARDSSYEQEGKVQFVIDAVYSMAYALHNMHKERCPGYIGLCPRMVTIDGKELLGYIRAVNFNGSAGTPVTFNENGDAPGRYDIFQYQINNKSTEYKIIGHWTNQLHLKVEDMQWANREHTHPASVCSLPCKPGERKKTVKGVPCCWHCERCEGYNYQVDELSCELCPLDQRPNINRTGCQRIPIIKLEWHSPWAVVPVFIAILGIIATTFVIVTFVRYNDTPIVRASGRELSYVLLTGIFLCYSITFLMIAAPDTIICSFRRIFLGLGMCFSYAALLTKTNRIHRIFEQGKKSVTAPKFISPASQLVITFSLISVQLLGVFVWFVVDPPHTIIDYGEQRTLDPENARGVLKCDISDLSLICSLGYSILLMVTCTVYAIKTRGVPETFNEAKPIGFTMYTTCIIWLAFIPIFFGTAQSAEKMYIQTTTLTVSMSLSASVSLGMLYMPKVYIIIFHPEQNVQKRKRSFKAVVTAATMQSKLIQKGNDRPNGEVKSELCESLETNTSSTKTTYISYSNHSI
`CN(C(=O)Nc1ccc(S(=O)(=O)N(C)C)cc1)C1CCCCC1` returned a z-score of -0.0267.

Turning to `COCCCn1c(C)nnc1SCC(=O)NCc1ccco1`, the z-score is -0.305.

For the compound `COc1ccc(S(=O)(=O)N(CCc2ccccc2)CC(=O)N/N=C/c2ccc3c(c2)OCO3)cc1`, the z-score was -0.0021.

Regarding `O=C(NC(=S)Nc1ccccc1N1CCOCC1)c1ccco1`, the z-score is 9.71 (active).

In the case of `COc1ccc(/C=C(\C#N)C(=O)Nc2cccnc2)cc1`, the z-score was -0.0907.

For `O=C(c1ccco1)N1CCN(Cc2nc3ccccc3c(=O)n2-c2ccc(F)cc2)CC1`, the z-score was 0.209.

Compound `Cn1c(=O)c2c(nc(NCCO)n2C)n(C)c1=O` displayed a z-score of 0.204.

Regarding `O=C(CSCCO)Nc1cccc([N+](=O)[O-])c1`, the z-score was -1.53.

With `COC(=O)c1ccccc1NC(=O)C1CC(=O)N(c2ccc(F)cc2)C1` (stereo unspecified), the z-score is 2.15.

In the case of `COc1ccc2nc(SCC(=O)NC3CCCc4ccccc43)[nH]c2c1` (stereo unspecified), the z-score was 0.0427.

Compound `COc1ccc(C2C3=C(CC(C)(C)CC3=O)Oc3ncn(Cc4ccccc4)c(=N)c32)cc1` (stereo unspecified) showed a z-score of 2.84.

Regarding `Fc1ccc2nc(Nc3nc4c(F)cc(F)cc4s3)sc2c1`, the z-score was 6.16 (active).

For the compound `O=c1[nH]cnc2cc(Cl)ccc12`, the z-score came to -0.0535.

For the compound `Cc1cccc(C)c1NC(=O)CSc1nc2ccccc2c(=O)[nH]1`, the z-score was 0.493.

For `CCOC(=O)c1c(NC(=O)COc2cccc3c2CCN(CC)C3=O)sc2c1CCC2`, the z-score was -0.925.

In the case of `CCOC(=O)COc1ccc(S(=O)(=O)Nc2cccc(SC)c2)cc1`, the z-score is -0.28.

In the case of `COc1cccc(NC(=O)CC2COc3ccccc3O2)c1` (stereo unspecified), the z-score was 5.36 (active).

In turn, `CCN(CC)CCNC(=O)c1c(C)oc2cc(Br)c(OC)cc12` displayed a z-score of -0.44.

Regarding `O=C(NCC(=O)N(Cc1cccs1)C(C(=O)NC1CCCC1)c1ccco1)c1cccs1` (stereo unspecified), the z-score was 0.741.

Consider `CC1CCN(C(=S)NCCc2ccccc2)CC1`, for which the z-score was -0.0312.

For `O=C(Nc1ccc(Cl)c(Cl)c1)Nc1nnc(CC2=CCCCC2)s1`, the z-score is 0.0021.

In the case of `CS(=O)(=O)c1ccc(Cl)c(S(=O)(=O)NCc2ccccc2)c1`, the z-score was 0.117.

`Cc1ccc(Nc2nc(N)nc(CC#N)n2)cc1` had a z-score of 0.115.

Turning to `Cc1ccc(NC(=O)NC2CCN(S(=O)(=O)c3ccc(F)cc3)CC2)cc1`, the z-score is 0.564.

Regarding `Cc1ccc(Nc2n[nH]c(C)c2[N+](=O)[O-])cc1`, the z-score is -0.101.

Consider `O=C(O)c1ccccc1NC(=S)NC(NC(=O)c1ccccc1[N+](=O)[O-])C(Cl)(Cl)Cl` (stereo unspecified), for which the z-score was -0.103.

As to `COc1cc(S(=O)(=O)N(Cc2ccc(C)cc2)Cc2ccco2)ccc1-n1cnnn1`, the z-score was 0.205.

`CCOc1cc(C2NN=C(c3ccc(C)cc3)S2)ccc1O` (stereo unspecified): the z-score is 8.33 (active).

For the compound `COc1ccc(NC(=S)Nc2cccc3cnccc23)cc1`, the z-score was -0.198.

Regarding `NC1=NC(=O)/C(=C\c2cccs2)S1`, the z-score amounted to -0.0766.

The compound `COc1ccc(-c2csc(Nc3cccnc3)n2)cc1OC` registered a z-score of -0.0895.

For the compound `CCCCNC(=O)Cn1nc([N+](=O)[O-])c([N+](=O)[O-])c1C`, the z-score is -0.27.

Regarding `Cc1ccc2nc3sc(C(=O)NCc4ccco4)c(N)c3cc2c1`, the z-score is -0.222.

With `O=C(CC(=O)Nc1ccccn1)Nc1ccccn1`, the z-score was 4.08 (active).

As for `CCSc1nnc(NC(=O)c2cccc3ccccc23)s1`, the z-score amounted to -0.316.

On to `CC(C)CNC(=S)N1CCN(C(c2ccccc2)c2ccccc2)CC1`, for which the z-score came to -0.358.

Take `CN(C)CCNC(=O)c1cc2c(=O)n(C)c3ccccc3c2n1C`: the z-score was 0.703.

Take `COc1ccc(C2/C(=C(\O)c3ccc(OC)c(Cl)c3)C(=O)C(=O)N2CCN(C)C)cc1` (stereo unspecified): the z-score was -0.505.

In the case of `Cc1nc2ccccc2nc1OCC(=O)N1CCN(c2ccccc2)CC1`, the z-score is -0.273.

As for `COC(=O)Cc1csc(Nc2ccccc2Cl)n1`, the z-score is 0.0565.

Compound `CCOC(=O)N1CCN(C(=O)CN(c2cc(Cl)ccc2OC)S(=O)(=O)c2ccccc2)CC1` had a z-score of -0.359.

`Cc1cc2cc(C(c3nnnn3C(C)(C)C)N(Cc3ccco3)CC3CCCO3)c(=O)[nH]c2cc1C` (stereo unspecified): the z-score is -0.208.

Compound `CCc1ccccc1N(CC)C(=O)CCc1nc(-c2ccc(C)cc2)no1` came in with a z-score of -0.0345.

Consider `O=C(O/N=C\c1ccc(N2CCCCC2)c([N+](=O)[O-])c1)c1cccc(C(F)(F)F)c1`, for which the z-score was 0.31.

As for `Cc1ccc(NC(=S)N/N=C/c2ccc(Cl)c([N+](=O)[O-])c2)cc1`, the z-score is -0.0758.

The compound `CCN(CC)CCCn1c(C)cc2c(c1=O)C(c1ccc(OC)c(OC)c1OC)C(C#N)=C(N)O2` (stereo unspecified) displayed a z-score of -0.47.

With `COC(=O)CC(NC(=O)c1ccc(C)cc1)c1ccccc1` (stereo unspecified), the z-score was -0.129.

As for `N#CCSc1nnc(-c2ccccc2O)n1Cc1ccccc1`, the z-score was determined as -0.264.

As for `Cc1cc(Nc2ccc3c(c2)OCCO3)c2ccccc2n1`, the z-score is 0.143.

`COc1ccc(C(=O)N2CCN(C3CCC(c4ccccc4)CC3)CC2)cc1OC` (stereo unspecified): the z-score is -1.61.

For the compound `Clc1ccc(-c2nnc3c4ccccc4nc(N4CCOCC4)n23)cc1Cl`, the z-score was -0.168.

With `CC(=O)CSc1nc(N)c(C#N)c(-c2cccs2)c1C#N`, the z-score is -0.18.

On to `Cc1cc(C(=O)Nc2ccc(S(=O)(=O)Nc3onc(C)c3C)cc2)c(C)o1`, for which the z-score was 0.0164.

For `Fc1cccc2sc(Nc3nnc(-c4ccco4)o3)nc12`, the z-score was 16 (active).

Turning to `Cc1c(NC(=O)CSc2ccccn2)c(=O)n(-c2ccccc2)n1C`, the z-score is -0.147.

As to `CCN(CC)C(=S)SCC(=O)Nc1nc(=O)c2ccccc2s1`, the z-score was 5.2 (active).

`O=C(NCc1nc2ccccc2[nH]1)c1ccc(Cl)c(S(=O)(=O)N2CCCC2)c1`: the z-score is -0.297.

Take `O=S(=O)(c1ccc(-c2nnc(SCc3nnc(-c4ccccc4)o3)o2)cc1)N1CCCC1`: the z-score is 3.72 (active).

Take `O=c1c2c3c(sc2nc2n1CCCCC2)CCCCC3`: the z-score is 8.38 (active).

`COC(=O)c1sc2nc(-c3ccco3)ccc2c1N` yielded a z-score of 2.53.

The compound `CCC(=C(c1ccc(OC)cc1)c1ccc(OC)cc1)c1cn(CC(O)CN2CCN(C)CC2)c2ccccc12` (stereo unspecified) returned a z-score of 2.63.

`Cc1cccc(NC(=O)c2cc(Cl)sc2Cl)c1C` came in with a z-score of 0.0762.

Regarding `COc1cccc(NC(=O)c2ccc(-n3cccn3)nc2)c1`, the z-score was 0.109.

`COc1ccc(-n2c(=S)[nH]c3ccccc32)cc1` returned a z-score of 1.9.

`CCCn1c(=N)n(CC(=O)c2ccco2)c2ccccc21`: the z-score was -0.051.

Compound `CN(C)S(=O)(=O)c1ccc(NC(=O)/C=C/c2ccccc2Cl)cc1` yielded a z-score of -0.0315.

`Cc1ccc(NC(=O)N2CCCN(Cc3ccc(F)cc3)C2)cc1C` had a z-score of -0.435.

For the compound `CCOC(=O)CC1ON(C)C(=O)N1c1ccc([N+](=O)[O-])cc1` (stereo unspecified), the z-score was 0.0464.

For `COc1ccc(C(OC(=O)c2cccs2)C(=O)NCC2CCCO2)cc1` (stereo unspecified), the z-score was 8.22 (active).

`CCC(CC)C(=O)N1CCN(Cc2ccc3c(c2)OCO3)CC1` returned a z-score of -0.17.

`O=S(=O)(c1ccccc1)n1c(C(O)c2ccccn2)cc2ccccc21` (stereo unspecified) had a z-score of 0.524.
